# Results filed as inconclusive are left out. A call without a number means that no potency is given here. Calls of active or inactive are those of the source. Calls come from the whole dose curve; as a rule, active = well fitted activation curve with a large enough effect; inconclusive = small, poorly fitted or top-dose-only effect; inactive = flat fitted curve, though single readings scatter.
# Assay: qHTS for Inhibitors of Cell Surface uPA Generation: FP59 Counterscreen for Cherry-picked Compounds
# Conditions: FP59 anthrax toxin cytotoxicity counterscreen, cells; series mostly up to 115 µM
# Potency is the fitted concentration of half-maximal effect.
row,Compound,Potency
1,COc1ccc(S(=O)(=O)N2CCN(Cc3ccccc3)CC2)c(C)c1,inactive
2,Cc1cccc(C)c1NC(=O)c1c(O)c2ccccc2[nH]c1=O,inactive
3,COC(=O)c1cc(CNC(=O)c2ccc(N3CCCC3)c([N+](=O)[O-])c2)ccc1OC,inactive
4,CCCCOc1ccc(S(=O)(=O)N2CCCCC2)cc1,inactive
5,Cc1nc(SCC(=O)NCCN2C(=O)CSC2=O)nc(C)c1C,inactive
6,CCc1ccc(N2CC(C(=O)Nc3ccc4c(c3)OCO4)CC2=O)cc1 (configuration not stated),inactive
7,C[C@@H](NC(=O)c1nc[nH]c1C(=O)NCc1ccc(CNC(=O)OC(C)(C)C)cc1)c1ccccc1,58.5 µM (active)
8,O=C(C1=C[C@H](c2ccccc2)C[C@H](OCCCCO)O1)N1CCN(Cc2ccc3c(c2)OCO3)CC1,inactive
9,Cc1nc(C(=O)N2CCC(n3nccc3NC(=O)Nc3ccccc3Cl)CC2)cs1,inactive
10,CCC1=NN(C(=O)C(=O)Nc2ccc(OC)cc2)C(O)(C(F)(F)F)C1 (configuration not stated),inactive
11,O=C(CSc1ccc(Cl)cc1)N1CCCC1,inactive
12,Oc1ccc(/C=N/Nc2cccc(Cl)n2)c(O)c1,inactive
13,O=C(COc1cc2oc(=O)cc(-c3ccccc3)c2cc1Cl)NC(Cc1c[nH]c2ccc(O)cc12)C(=O)O (configuration not stated),inactive
14,COc1ccccc1NS(=O)(=O)c1cc(NC(=O)CCc2nc3ccccc3c(=O)[nH]2)ccc1C,inactive
15,CCC(NC(=S)NCc1ccc(F)cc1)c1ccccc1 (configuration not stated),inactive
16,COc1ccc2nc(C)cc(Nc3ccccc3O)c2c1,inactive
17,O=C(O)c1ccccc1/C=N/NC(=S)NC1CCCCC1,inactive

# — PubChem BioAssay AID720517 (National Center for Advancing Translational Sciences (NCATS), 2013)
